Out of some 370,000 compounds screened, about 660 (0.18%) were called active. What follows is part of a selection rich in actives, with near analogues and random picks from the rest. A number with no mark means an inactive call. Cut-off read from the data, not from the text of the source: active = inhibition above about 11%; inactive = the rest.
Target: 1-phosphatidylinositol 4,5-bisphosphate phosphodiesterase beta-3 (Homo sapiens) (UniProt Q01970)
Test: phospholipase C beta3 enzyme inhibition – biochemical, fluorescence, primary screen (AID 720704);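 note: 0% = median of compound wells on plate and 100% = full blocker control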
Conditions: Purified PLC-beta3, fluorogenic substrate, at 12.2 µM, stronger effect = higher value

Sequence of 1-phosphatidylinositol 4,5-bisphosphate phosphodiesterase beta-3 (Homo sapiens) (Q01970 whole entry, looked up): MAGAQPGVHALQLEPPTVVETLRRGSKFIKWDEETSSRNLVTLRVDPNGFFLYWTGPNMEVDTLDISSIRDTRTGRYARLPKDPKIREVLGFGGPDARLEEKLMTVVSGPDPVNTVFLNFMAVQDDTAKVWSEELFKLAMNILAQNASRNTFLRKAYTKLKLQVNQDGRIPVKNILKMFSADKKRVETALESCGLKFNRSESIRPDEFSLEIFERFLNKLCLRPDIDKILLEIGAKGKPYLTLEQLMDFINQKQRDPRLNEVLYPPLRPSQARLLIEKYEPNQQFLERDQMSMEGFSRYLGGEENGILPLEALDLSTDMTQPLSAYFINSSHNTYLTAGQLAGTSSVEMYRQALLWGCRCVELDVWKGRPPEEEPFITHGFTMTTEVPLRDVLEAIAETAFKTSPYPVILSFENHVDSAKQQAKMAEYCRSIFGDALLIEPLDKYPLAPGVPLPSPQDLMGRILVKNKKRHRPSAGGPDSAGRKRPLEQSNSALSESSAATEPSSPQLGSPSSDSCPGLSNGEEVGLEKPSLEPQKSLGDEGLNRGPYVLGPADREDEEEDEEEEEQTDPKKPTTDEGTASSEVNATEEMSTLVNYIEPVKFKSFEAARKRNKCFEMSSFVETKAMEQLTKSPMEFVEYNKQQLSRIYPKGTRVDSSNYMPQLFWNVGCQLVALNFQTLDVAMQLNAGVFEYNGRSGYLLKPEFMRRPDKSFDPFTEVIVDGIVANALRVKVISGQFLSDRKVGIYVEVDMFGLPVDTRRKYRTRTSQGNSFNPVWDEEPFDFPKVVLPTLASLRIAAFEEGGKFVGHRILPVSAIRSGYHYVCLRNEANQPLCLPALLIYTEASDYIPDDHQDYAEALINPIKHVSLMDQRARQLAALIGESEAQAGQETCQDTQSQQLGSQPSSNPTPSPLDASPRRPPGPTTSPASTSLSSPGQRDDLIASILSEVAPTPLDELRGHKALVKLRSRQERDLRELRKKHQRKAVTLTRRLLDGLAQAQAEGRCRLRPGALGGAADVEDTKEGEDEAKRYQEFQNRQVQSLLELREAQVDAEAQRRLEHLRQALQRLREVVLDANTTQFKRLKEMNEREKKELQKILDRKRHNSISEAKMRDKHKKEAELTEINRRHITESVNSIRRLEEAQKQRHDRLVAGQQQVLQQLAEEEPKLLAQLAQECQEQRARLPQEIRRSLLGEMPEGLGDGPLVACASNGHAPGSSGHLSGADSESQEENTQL

Row | Compound | inhibition
1 | CCCc1nc2ccccc2n1C(C)C(=O)NC(C)(C)C (stereo unspecified) | 1.17%
2 | Cc1cccc([C@H]2[C@@H]3C=CC[C@@H](C)[C@@H]3C(=O)N2Cc2ccccc2)c1 | -3.88%
3 | CCCC1CCC(=NNC(=S)NCCc2ccccc2)CC1 (stereo unspecified) | -1.2%
4 | O=C(NC1CCCC1)C1CC(=O)N(c2ccc(F)cc2)C1 (stereo unspecified) | 1.14%
5 | O=C(NCc1ccco1)c1nn2cccnc2c1Cl | -10.8%
6 | Cc1ccc(-c2nc(CS(=O)(=O)CC(=O)NCc3ccc4c(c3)OCO4)c(C)o2)cc1 | -6.63%
7 | C/C(CC(=O)Nc1cccc(C(F)(F)F)c1)=N\NC(=O)C(=O)NCC(C)C | 2.01%
8 | CC[C@]12c3[nH]c4ccc(Cl)cc4c3CCN1C(=O)[C@@H](CC(=O)NCCCOC)C[C@@H]2C(=O)N1CCN(C(=O)C2CC2)CC1 | -4.01%
9 | O=C(CN(CC1CCCO1)C(=O)CNS(=O)(=O)c1ccc(F)cc1)NCc1ccco1 (stereo unspecified) | 1.51%
10 | O=C(Nc1ccccc1C(=O)NCC1CCCO1)c1ccccc1F (stereo unspecified) | -7.42%
11 | CC(=O)n1cc([C@H]2C=C(C(=O)N3CCOCC3)O[C@@H](OCc3ccc(CO)cc3)C2)c2ccccc21 | -5.02%
12 | COc1ccc(Br)cc1CN(C)C(=O)C1CC(=O)N(C2CCCC2)C1 (stereo unspecified) | -3.09%
13 | COc1cc(OC)c(C(=O)N2CCCC2)cc1OC | -8.68%
14 | CN1CCN(C(=O)Cn2c(C(F)(F)F)nc3ccccc32)CC1 | 5.24%
15 | CO[C@@H]1CN(C)C(=O)c2cc(NC(=O)Nc3cc(F)ccc3F)ccc2OC[C@H](C)N(C(=O)c2ccccn2)C[C@@H]1C | -2.49%
16 | CCCOc1ccc(Cc2c(O)nc(N)[nH]c2=O)cc1C | -5%
17 | CCOC(=O)c1cc2ccccc2n1CC(=O)c1ccccc1 | -2.72%
18 | CCOC(=O)[C@H]1CCC[C@@H](NS(=O)(=O)c2ccc(NC(C)=O)cc2)C1 | -1.08%
19 | CC(C)c1ccc(Nc2nnc(SCC(=O)c3nnc(-c4ccccc4)o3)s2)cc1 | -19.6%
20 | CCOC(=O)N1CCN(Cc2nc(Cc3cccc(C(F)(F)F)c3)no2)CC1 | -6.49%
21 | Cc1cccc(C)c1NC(=O)C1CCCN1C(=O)OC(C)(C)C (stereo unspecified) | 0.37%
22 | C=C(Cl)COC(=O)C1C2C=CC(C2)C1C(=O)O (stereo unspecified) | -0.54%
23 | CCN1CCN(c2c(Cl)cccc2NC(=O)c2ccc(Br)o2)CC1 | 1.67%
24 | CC(N=Cc1nc(-c2ccccc2)oc1O)c1ccccc1 (stereo unspecified) | 15.1% (active)
25 | CCC1CCCCN1C(=O)CSc1nc2c(c(=O)n1C)SC(C)C2 (stereo unspecified) | -1.75%
26 | CCOc1ccc(OCC)c(NC(=O)CSc2nnc(Cn3cnc4ccccc43)n2C)c1 | 12.1% (active)

Row | Compound | inhibition
27 | CC1=C(C)C(=O)OC(C(C)C2CCC3C4CC=C5CC(OC6OC(COC7OC(CO)C(O)C(O)C7O)C(O)C(O)C6O)CC(O)C5(C)C4CCC23C)C1 (stereo unspecified) | 4.96%
28 | O=C1CCC(C(=O)N2CCC(O)(c3ccccc3)CC2)CN1CCc1ccccc1 (stereo unspecified) | -8.61%
29 | COC(=O)C1=C(N)Oc2cc(C)oc(=O)c2C1c1cccnc1 (stereo unspecified) | -0.05%
30 | Cc1ccc(S(=O)(=O)N2CCC(C(=O)N[C@@H](C)C(=O)NCc3ccco3)CC2)cc1 | 0.13%
31 | CSCCC(NC(=O)COc1ccccc1)C(=O)N1CCN(c2cccc(C(F)(F)F)c2)CC1 (stereo unspecified) | -10.1%
32 | CC1CCN(S(=O)(=O)c2ccc(S(=O)(=O)NCc3cccnc3)cc2)CC1 | -6.19%
33 | Cc1cc(NC(=O)c2ccc(F)cc2)ccc1NC(=O)c1ccco1 | 12.6% (active)
34 | Cc1cc(NC(=O)COC(=O)c2ccc(F)c(S(=O)(=O)N3CCOCC3)c2)no1 | 11.6% (active)
35 | Cc1cccc(C(=O)NCCCN2CCCC2=O)c1 | 11.5% (active)
36 | CCn1c(/C=C/Nc2ccccc2)[n+](CC)c2ccc(C(=O)OCC(F)(F)F)cc21 | 13.1% (active)
37 | Cc1cc(Cl)ccc1OCCCC(=O)Nc1cccc(-n2cnnn2)c1 | -7.06%
38 | O=C(C1CCCO1)N1CCN(C(=S)NC2CC2)CC1 (stereo unspecified) | -1.16%
39 | CC1CCN(S(=O)(=O)c2ccc(S(=O)(=O)NCc3ccco3)cc2)CC1 | 10.8% (active)
40 | COc1cc(OC)c(-n2cc(-c3ccc(Cl)cc3)[nH]c2=O)cc1Cl | 1.76%
41 | COC(=O)NC1(C(F)(F)F)NC(=O)N(C2CCCCC2)C1=O (stereo unspecified) | 13.8% (active)
42 | C=CCn1c(SCc2ccc(Cl)c(Cl)c2)nnc1C(CO)NC(=O)c1ccc(OC)cc1 (stereo unspecified) | 4.74%
43 | CCC(C)(C(=O)NC1CCCCC1)N(C)C(=O)c1ccc2c(c1)OCO2 (stereo unspecified) | 3.07%
44 | O=C1NCC(Nc2ccccc2)C(=O)N1 (stereo unspecified) | 1.2%
45 | Cc1ccc(NC(=O)c2nc[nH]c2C(=O)N2CCCCC2)c(C(=O)c2ccccc2)c1 | -2.21%
46 | CN(C(=O)c1cccc(NC(=O)Cc2ccc([N+](=O)[O-])cc2)c1)C1CCC1 | 1.28%
47 | CN(C(=O)c1cccc(NC(=O)Cc2cccc(NC(=O)C3CCCN(C(=O)C4CC4)C3)c2)c1)C1CCC1 (stereo unspecified) | 1.11%
48 | O=C(CN1CCN(C(=O)C2CCCO2)CC1)Nc1c(Cl)cccc1Cl (stereo unspecified) | -2.62%
49 | O=C1NC2(CCCCC2)N=C1c1ccccc1 | 10%
50 | COc1ccc(C(=O)O)cc1S(=O)(=O)NCc1cccnc1 | -3.06%
51 | CC(C)=CCN1CCN(Cc2cc3ccccc3[nH]2)CC1CCO (stereo unspecified) | -5.94%
